From the supplement of paper PMC10338343
± gives the standard deviation.

What was measured:
[1] = tested on: MILI (PIWIL2) piRISC loaded with L1MC piRNA (26 nt); experiment: pre-steady-state target cleavage rate (min^-1); guide: L1MC piRNA 5'p-UAACUAAAUACUAUGCAAGCUGUAGG; higher = faster piRNA-guided slicing of the target
Summary of the method: (§1)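 Active affinity-purified piRISC (1 nM) loaded with one synthetic guide was mixed with a transcribed, DNA-blocked target RNA library (0.1 nM), with or without 500 nM GTSF1 partner protein, in HEPES–potassium acetate buffer at 33 °C for 0–8 or 0–960 min. Uncleaved targets were sequenced, normalised to depth and to weakly complementary targets, and pooled across three trials, with k3 capped at 0.0001 min^-1. The pre-steady-state cleavage rate was determined with a burst-and-steady-state fit.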

[2] = tested on: EfPiwi piRISC loaded with L1MC piRNA (26 nt); experiment: pre-steady-state target cleavage rate (min^-1); auxiliary factor: none (no Gtsf1); guide: L1MC piRNA 5'p-UAACUAAAUACUAUGCAAGCUGUAGG; higher = faster piRNA-guided slicing of the target
Summary of the method: as §1

[3] = tested on: EfPiwi piRISC loaded with L1MC piRNA (26 nt); experiment: pre-steady-state target cleavage rate (min^-1); auxiliary factor: 500 nM Ephydatia muelleri Gtsf1; guide: L1MC piRNA 5'p-UAACUAAAUACUAUGCAAGCUGUAGG; MIWI and MILI are mouse PIWI proteins and EfPiwi is from a freshwater sponge; tags in brackets are library labels; higher = faster piRNA-guided slicing of the target
Summary of the method: as §1

[4] = auxiliary factor: 500 nM mouse GTSF1
[5] = auxiliary factor: none (no GTSF1)

Sequence	pre-steady-state target cleavage rate [1, 4]	pre-steady-state target cleavage rate [2]	pre-steady-state target cleavage rate [3]	pre-steady-state target cleavage rate [1, 5]
UCCUGGAUGUCCUUGCAUAGUUUUUAGUAA	0.013 ± 0.0043	< 0.0001	–	–
UCCUCCUACAGCUUGCAUUCUAUUUUCAAA	0.0147 ± 0.0054	< 0.0001	–	–
UCCUGGAUGUCGAAGCAUAGUAUUUAGGUA	0.00926 ± 0.0047	< 0.0001	–	–
UCCUGGAUGUCCUUGCAUAGUUUUUACUUA	0.00658 ± 0.0044	< 0.0001	–	–
UCCUGGAUGUCGAACGAUAGUAUUUGAGUUA	–	< 0.0001	–	–
UCCUGGAACACCUUGCAUAGUAUUUUCAAA	0.0441 ± 0.015	< 0.0001	–	–
UCCUGGAUGUCGUAGCAUAGUAUUUUGUUA	0.0314 ± 0.01	< 0.0001	–	–
UCCUGGAUGUCGAACCCUAGUAUUUAGUUA	–	< 0.0001	< 0.0001	–
UCCUGCUACAGCUUGGAUAGUAUUUACAAA	–	< 0.0001	0.00306 ± 0.0026	–
UCCUGGAUCUGCUUGCAUAGUAUAUAGUUA	0.191 ± 0.019	0.011 ± 0.0069	0.0643 ± 0.018	0.00587 ± 0.0024
UCCUGGAUCAGCUUGCAUAGCAUUUAGUUA	0.08 ± 0.012	0.00546 ± 0.0038	0.00774 ± 0.0021	0.00359 ± 0.0025
UCCUGGAUCAGCUUGCAUAGUACUUUAGUUA	0.14 ± 0.016	0.00468 ± 0.0038	0.00735 ± 0.0023	0.00672 ± 0.0027
UCCUGGAUCAGCUUGCAUAGUAUCUUAGUUA	0.234 ± 0.021	0.0132 ± 0.0071	0.0248 ± 0.0072	0.00648 ± 0.0025
UCCUGCUACAGCUUGCAUAGUAUUAUGAAA	0.0843 ± 0.025	< 0.0001	0.00355 ± 0.0023	–
UCCUGGAAGAGCUUGCUUAGUAUUUAGUUA	0.204 ± 0.016	0.00878 ± 0.005	0.0135 ± 0.0043	0.0109 ± 0.0029
UCCUGCUACAGGUUGCAUAGUAUUUACAAA	0.0112 ± 0.0054	< 0.0001	0.00244 ± 0.0017	–
UCCUGGAUGUCCUUGCAUAGUAUAUACUUA	0.00862 ± 0.0049	–	–	–
UCCUGCAUGAGCUUGCAUAGUAUUUAGAAA	0.157 ± 0.028	< 0.0001	0.00569 ± 0.0021	–
UCCUGGAACAGCUUGCAUCGUAUUUAGUUA	0.0882 ± 0.013	0.00791 ± 0.0048	0.0172 ± 0.0048	0.00682 ± 0.0024
UCCUGGAAGUGCUUGCAUAGUAUUUAGAAA	0.00889 ± 0.0052	< 0.0001	0.00379 ± 0.0018	–
UCCUGGAACAGCUUGUAUAGUAUUUAGUUA	0.323 ± 0.017	0.00519 ± 0.0044	0.0686 ± 0.013	0.00685 ± 0.0022
UCCUGGAUGUCGAUGCAUAGUAUGUAGUUA	0.0337 ± 0.0087	–	–	–
UCCUGGAACAGCUUGCAUUGUAUUAAGUUA	0.163 ± 0.026	–	–	–
UCCUGGAUGUCGAAGGAUAGUAUUAAGUUA	–	< 0.0001	< 0.0001	–
UCCUGGAUGUCGAACCAUUCAAUUUAGUUA	–	< 0.0001	< 0.0001	–
UCCUCCUACACGAUGCAUAGUAUUUUCAAA	0.0649 ± 0.017	–	–	–

Sequence	pre-steady-state target cleavage rate [1, 4]	pre-steady-state target cleavage rate [2]	pre-steady-state target cleavage rate [3]	pre-steady-state target cleavage rate [1, 5]
UCCUGGAUGACCUUGCAUAGUAUUUAGAAA	0.133 ± 0.038	–	–	–
UCCUGGAACAGCUUGCAUAGUAAUUUCAAA	0.0786 ± 0.026	–	–	–
UCCUGGAUGAGCUUGCAUAGUAGUUUAGUUA	0.115 ± 0.022	0.0124 ± 0.0079	0.00964 ± 0.0035	0.0138 ± 0.0039
UCCUGGAUCAGCUUGCAUAGUAUUAUAGUUA	0.283 ± 0.022	0.00759 ± 0.0041	0.0796 ± 0.024	0.00669 ± 0.0028
UCCUGCUACAGCUUGCAUAGUAUUUAGCUA	–	< 0.0001	0.00339 ± 0.0014	–
UCCUCCUACAGCUUCCAUAGUAUAUAGUUA	–	< 0.0001	0.00246 ± 0.0022	–
UCCUGGAUCAGCUUGCAUAGUACUUAGUUA	0.237 ± 0.018	0.0113 ± 0.0052	0.0145 ± 0.0031	0.00683 ± 0.0023
UCCUGGAUGUCGAAACAUAGUAUUUAGUUA	0.0131 ± 0.004	–	–	–
UCCUCCUACAGCUUGGAUACUAUUUAGUUA	0.0539 ± 0.0095	0.00497 ± 0.0037	0.0118 ± 0.0031	–
UCCUGGAUCAGCUUGCAUAGUGUUUAGUUA	0.2 ± 0.018	0.00696 ± 0.0045	0.0156 ± 0.0035	0.00361 ± 0.003
UCCUGGAUCAGCUUGCAUAUUAUUUAGUUA	0.0736 ± 0.0095	0.00536 ± 0.0048	0.0367 ± 0.011	–
UCCUGGAUGAGCUUGCAUAGUAUGUAGUUA	0.162 ± 0.033	0.00616 ± 0.0049	0.0135 ± 0.0044	0.0043 ± 0.003
UCCUGGAUGAGCUUGCAUAGUACUUUAGUUA	0.0613 ± 0.0089	0.00423 ± 0.0036	0.00806 ± 0.003	0.00632 ± 0.0026
UCCUGCUACAGCUUGCAUAUGUAUUUAGUUA	0.0123 ± 0.0069	< 0.0001	0.00294 ± 0.0023	–
UCCUGGAUGUGCUUGCAUAGUCUUUAGUUA	0.0458 ± 0.011	0.00821 ± 0.0047	0.00922 ± 0.0036	0.00463 ± 0.0025
UCCUCCUACAGCUUGCAAUCUAUUUAGUAA	0.0401 ± 0.0094	–	–	–
UCCUGGAUCAGCUUGCUUAGAAUUUAGUUA	0.0318 ± 0.0073	–	–	–
UCCUGGAUCAGGUUGCAUAGUAUUUACAAA	0.0312 ± 0.011	–	–	–
UCCUCCUACAGCUUGCAUAGGAUUUAGUUA	0.0118 ± 0.0044	0.00638 ± 0.0035	0.0113 ± 0.0028	–
UCCUCGUACAGCUUGCAUAGAAUUUAGUUA	0.0473 ± 0.0079	0.00853 ± 0.0037	0.00771 ± 0.0018	–
UCCUGGAACAGCUUGCAUUCUAUUUAGUUA	0.0609 ± 0.014	–	–	–
UCCUGGAUGAGCUUGCAUAGAAAUUAGUUA	0.0228 ± 0.0075	–	–	–
UCCUGGAUGUCGAACGUAAGUAAUUAGUUA	–	–	–	< 0.0001
UCCUGGAUCAGCUUGCAUUCUAUUUAGUUA	0.0266 ± 0.0066	–	–	–
UCCUGGAUGUCGAACCAUCAGUAUUUAGUUA	–	–	–	< 0.0001
UCCUGGAUCAGCUUCCAUUGUAUUUAGUUA	0.0508 ± 0.0093	–	–	–
